# Measured values reported in PubChem BioAssay.
# For some assays here: Results with a measured potency or affinity are listed apart. Inconclusive results are not listed. Calls of active or inactive are those of the source. Unless noted, how the calls were made is not given here.
# What was measured:
# [1] = system: XIP peptide (Xip251-270) binding; experiment: small-molecule binders of XIP peptide, primary screen, biochemical, small-molecule microarray, fluorescence 635/667 nm, 0.1 µg/mL protein (AID 1182); details: fluorescent protein binding, 635 nm; higher = more signal, called active from +8 up or from −8 down unless noted
# XIP peptide (Xip251-270) = experiment: small-molecule binders of XIP peptide, primary screen, biochemical, small-molecule microarray, fluorescence 635/667 nm, 0.5 µg/mL protein (AID 1183); details: small-molecule microarray binding, fluorescence 635 nm; higher = more signal
# [2] = Plasmodium falciparum growth inhibition, primary screen, strain 3D7, DAPI fluorescence, 100 nL (AID 1184);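 further: parasites grown inside human red blood cells in medium with human serum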; details: P. falciparum 3D7 growth, 3 d, higher = more signal
# [3] = target: Homeobox protein Hox-A13 (Mus musculus) (UniProt Q62424); experiment: inhibitors of HoxA13-DNA binding, primary screen, biochemical, fluorescence polarization, labeled oligonucleotide (AID 1185); details: 15 min; higher = more signal, called active from +8 up or from −8 down unless noted
# Homeobox protein Hox-A13 (Mus musculus), sequence (Q62424 whole entry, looked up): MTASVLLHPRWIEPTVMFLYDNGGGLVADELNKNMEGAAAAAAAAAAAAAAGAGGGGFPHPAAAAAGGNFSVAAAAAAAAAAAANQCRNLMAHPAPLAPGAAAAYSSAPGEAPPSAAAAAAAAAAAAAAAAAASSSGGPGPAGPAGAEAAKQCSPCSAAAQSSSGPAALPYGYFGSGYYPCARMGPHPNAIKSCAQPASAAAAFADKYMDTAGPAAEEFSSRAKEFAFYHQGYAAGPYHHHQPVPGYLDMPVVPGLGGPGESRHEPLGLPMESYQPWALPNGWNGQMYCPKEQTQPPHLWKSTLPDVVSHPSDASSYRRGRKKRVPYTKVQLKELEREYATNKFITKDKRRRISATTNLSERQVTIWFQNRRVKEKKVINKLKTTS
# [4] = inhibitors of hydroxyurea-induced Chk1 phosphorylation, primary screen, imaging, HeLa, phospho-Chk1 antibody, percent positive cells (AID 1186); details: hydroxyurea-induced phospho-Chk1 immunofluorescence imaging, higher = more signal
# [5] = inhibitors of hydroxyurea-induced Chk1 phosphorylation, primary screen, imaging, HeLa, phospho-Chk1 nuclear intensity (AID 1187); details: hydroxyurea-induced phospho-Chk1 immunofluorescence imaging, higher = more signal
# [6] = inducers of Cryptococcus neoformans cell lysis, dose response, AK release luminescence, cherry-picks (AID 687000;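 active means fitted dose curve reaches 40% lysis signal rise at or below the highest valid concentration tested for that sample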;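 further: luminescent detection of adenylate kinase leaking from lysed yeast; 0% = median neutral control signal and 100% = double that signal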)
# [7] = HepG2 cell cytotoxicity, dose response, cytotoxicity control, cherry-picks, set 2 (AID 687002;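 active means a dose-response fit showing signal loss, with half-maximal concentration no higher than twice the top tested dose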)
# [8] = target: Adenosylmethionine-8-amino-7-oxononanoate aminotransferase (Mycobacterium tuberculosis (strain ATCC 25618 / H37Rv)) (UniProt P9WQ81); experiment: inhibition of purified M. tuberculosis BioA – biochemical, plate reader, cherry-pick samples, dose response (AID 651683)
# Adenosylmethionine-8-amino-7-oxononanoate aminotransferase (Mycobacterium tuberculosis (strain ATCC 25618 / H37Rv)), sequence (P9WQ81 whole entry, looked up): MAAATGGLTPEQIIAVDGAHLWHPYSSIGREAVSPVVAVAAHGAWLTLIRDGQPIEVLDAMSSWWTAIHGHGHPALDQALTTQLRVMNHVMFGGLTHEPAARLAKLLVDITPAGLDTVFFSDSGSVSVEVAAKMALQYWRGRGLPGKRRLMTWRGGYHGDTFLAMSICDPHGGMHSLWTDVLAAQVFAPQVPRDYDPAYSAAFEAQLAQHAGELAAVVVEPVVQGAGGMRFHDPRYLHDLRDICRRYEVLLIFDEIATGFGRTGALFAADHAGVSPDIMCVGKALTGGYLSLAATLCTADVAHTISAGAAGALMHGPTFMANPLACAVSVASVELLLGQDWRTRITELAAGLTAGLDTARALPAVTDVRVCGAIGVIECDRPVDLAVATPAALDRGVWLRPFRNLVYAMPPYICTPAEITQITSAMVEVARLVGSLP
# [9] = Cryptococcus neoformans growth inhibition, dose response, Alamar Blue, cherry-picks (AID 686998;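 active means falling signal with fitted half-maximal potency no higher than twice the top valid tested dose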)
smiles,measurement,setting,value
COC(=O)[C@@]1(Cc2ccccc2)[C@H]2c3cc(C(=O)N(C)C)n(C)c3C[C@H]2CN1C(=O)c1ccccc1,composite z-score,[1],0.0028 (inactive)
same,composite z-score,XIP peptide (Xip251-270),-0.0822
same,z-score,[2],-0.731
same,z-score,[3],-6.38 (inactive)
same,z-score,[4],-0.344 (inactive)
same,z-score,[5],-0.428 (inactive)
CCCc1cc2c(n1CCO)C(C)C1CN(C(=O)c3ccccc3)C(C)(C(=O)OC)C21 (stereo not given),composite z-score,[1],0.26 (inactive)
same,composite z-score,XIP peptide (Xip251-270),0.719
same,z-score,[2],0.119
same,z-score,[3],-4.02 (inactive)
same,z-score,[4],1.28 (inactive)
same,z-score,[5],1.1 (inactive)
O=P(c1ccccc1)(c1ccccc1)N1CC2(CC2)CC(O)(c2ccccc2)C1 (stereo not given),composite z-score,[1],0.115 (inactive)
same,composite z-score,XIP peptide (Xip251-270),0.725
same,z-score,[2],0.45
same,z-score,[3],-2.7 (inactive)
same,z-score,[4],0.37 (inactive)
same,z-score,[5],0.613 (inactive)
CCOC(=O)[C@H]1CC=C2C(=O)Oc3ccccc3[C@@H]21,composite z-score,[1],0.23 (inactive)
same,composite z-score,XIP peptide (Xip251-270),0.637
same,z-score,[2],-0.654
same,z-score,[3],-2.72 (inactive)
same,z-score,[4],0.466 (inactive)
same,z-score,[5],0.0685 (inactive)
CCCc1cc2c(n1Cc1ccco1)C(C)C1CN(C(=O)c3ccccc3)C(C)(C(=O)OC)C21 (stereo not given),composite z-score,[1],1.32 (inactive)
same,composite z-score,XIP peptide (Xip251-270),0.741
same,z-score,[2],0.0125
same,z-score,[3],-4.51 (inactive)
same,z-score,[4],0.586 (inactive)
same,z-score,[5],0.875 (inactive)
CCOC(=O)[C@H]1CC=C2C(=O)Oc3ccc(Br)cc3[C@@H]21,composite z-score,[1],0.874 (inactive)
same,composite z-score,XIP peptide (Xip251-270),0.694
same,z-score,[2],-0.5
same,z-score,[3],-6.05 (inactive)
same,z-score,[4],0.439 (inactive)
same,z-score,[5],0.286 (inactive)
O=c1[nH]c(CN2CC=C(c3ccccc3)CC2)nc2cc(C(F)(F)F)ccc12,outcome,[6],inactive
same,outcome,[7],inactive
COC(=O)[C@@]1(Cc2ccc(F)cc2)[C@H]2c3cc(C(=O)N(C)C)[nH]c3C[C@H]2CN1C(=O)c1ccccc1,composite z-score,[1],0.614 [setting not given] (inactive)
same,composite z-score,XIP peptide (Xip251-270),0.17
same,z-score,[2],0.412
same,z-score,[3],-4.26 [setting not given] (inactive)
same,z-score,[4],1.11 (inactive)
same,z-score,[5],0.831 (inactive)
CC(=O)OC1(C)CC(C)C(=O)C(C(O)CC2CC(=O)NC(=O)C2)C1 (stereo not given),outcome,[6],inactive
same,outcome,[7],inactive
O=C(c1ccncc1)N1CC[C@@H]2[C@@H](CO)Nc3ccc(Br)cc3[C@@H]21,outcome,[8],inactive
CC(Oc1cc2oc(=O)c3c(c2cc1Cl)CCC3)C(=O)NCc1cccnc1 (stereo not given),outcome,[8],inactive
CN1c2ccc(-c3cccc(F)c3)cc2[C@@H]2[C@@H](CCN2C(=O)c2ccncc2)[C@H]1CO,outcome,[8],inactive
Cc1ccc(NCc2nnc(SCC(=O)N3CCc4ccccc43)n2C)cc1,outcome,[8],inactive
Cc1ccc(S(=O)(=O)N(C)C)cc1NC(=O)CSc1nncs1,outcome,[8],inactive
CCCc1cc2c(n1Cc1ccc(C)cc1)C(C)C1CN(C(=O)c3ccccc3)C(C)(C(=O)OC)C21 (stereo not given),composite z-score,[1],0.707 (inactive)
same,composite z-score,XIP peptide (Xip251-270),0.73
same,z-score,[2],-0.0901
same,z-score,[3],-2.8 (inactive)
same,z-score,[4],-0.364 (inactive)
same,z-score,[5],0.0089 (inactive)
O=C(CN1C(=O)/C(=C/c2cccc(Br)c2)SC1=S)Nc1cccnc1,outcome,[8],inactive
COC(=O)[C@@]1(Cc2ccccc2)[C@H]2c3cc(C(=O)N(C)C)[nH]c3C[C@H]2CN1C(=O)c1ccccc1,composite z-score,[1],0.665 (inactive)
same,composite z-score,XIP peptide (Xip251-270),-0.456
same,z-score,[2],0.747
same,z-score,[3],-3.47 (inactive)
same,z-score,[4],-0.493 (inactive)
same,z-score,[5],-0.73 (inactive)
CCOc1ccc(-n2c(SCC(N)=O)nc3c(c2=O)SCC3)cc1,outcome,[8],inactive
C[C@@H]1CN([C@@H](C)CO)C(=O)CCCn2nncc2CO[C@H]1CN(C)C(=O)Oc1cccc2ccccc12,outcome,[9],inactive
same,outcome,[7],inactive
COc1cc2c(cc1O)C=[N+](C)CC2,composite z-score,[1],-1.21 (inactive)
same,composite z-score,XIP peptide (Xip251-270),-0.417
same,z-score,[2],-0.0765
same,z-score,[3],-2.14 (inactive)
same,z-score,[4],-0.663 (inactive)
same,z-score,[5],-0.875 (inactive)
Nc1cc(C(=O)O)ccc1Nc1ccccc1,outcome,[8],inactive
C[C@H]1CN([C@@H](C)CO)C(=O)CCCn2nncc2CO[C@H]1CN(C)C(=O)Oc1cccc2ccccc12,outcome,[9],inactive
same,outcome,[6],inactive
same,outcome,[7],inactive
O=C(C[C@H]1C[C@H]2c3cc(NC(=O)c4cccnc4)ccc3O[C@H]2[C@H](CO)O1)NCc1ccccn1,outcome,[8],inactive
CC[C@H](C)[C@@H]1NC(=O)CNC(=O)c2csc(n2)[C@H](C(C)(C)O)OC(=O)C(C)(C)[C@H](CCCC(C)(Cl)Cl)OC(=O)c2csc1n2,outcome,[7],inactive
Cc1c(OC(C)C(=O)NCC2CCC(C(=O)O)CC2)ccc2c1oc(=O)c1ccccc12 (stereo not given),outcome,[8],inactive
COc1ccccc1-c1cc(C(F)(F)F)nc(S(=O)(=O)CCCC(=O)O)n1,outcome,[8],inactive
CCCc1cc2c(n1Cc1cccc(Cl)c1)C(C)C1CN(C(=O)c3ccccc3)C(C)(C(=O)OC)C21 (stereo not given),composite z-score,[1],1.12 (inactive)
same,composite z-score,XIP peptide (Xip251-270),-0.589
same,z-score,[2],-0.413
same,z-score,[3],-5.79 (inactive)
same,z-score,[4],0.251 (inactive)
same,z-score,[5],0.861 (inactive)
CN1CCC(c2ccc(CO)cc2)=CC1c1cccs1 (stereo not given),composite z-score,[1],0.219 (inactive)
same,composite z-score,XIP peptide (Xip251-270),0.171
same,z-score,[2],-1.99
same,z-score,[3],-4.11 (inactive)
same,z-score,[4],0.126 (inactive)
same,z-score,[5],-0.0255 (inactive)
O=C(O)CSc1ncnc2scc(-c3ccc(Br)cc3)c12,outcome,[8],inactive
N#Cc1ccc(-c2ccc3c(c2)[C@@H]2[C@@H](CCN2C(=O)c2ccc(F)cc2)[C@@H](CO)N3)cc1,outcome,[8],inactive
